Source: PubChem BioAssay AID1159580 (chemical genetic matrix, 2015)
About 2,000 (36%) of roughly 5,500 compounds were called active. Inconclusive results (about 18%) are left out. Cut-off read from the data, not from the text of the source: active = normalized growth mostly below about 0.91 (no sharp cut-off); inconclusive = no clear call, values can overlap the other calls; inactive = mostly above about 0.92. This is one part of the list.

Experiment: chemical genetic growth profiling, strain panel (AID 1159580);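 note: tested at 20 µM; growth read once vehicle control cultures reached saturation at 30 °C; 1 = growth at the plate median or of vehicle wells; lower values mean less growth of the strain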
Details: S. cerevisiae deletion strains, growth OD

Measured: normalized growth

CCOC(=O)Nc1nc2ccccc2[nH]1
inactive: locus YAL021C, strain ccr4, active compounds read low 0.936 | locus YAL026C, strain drs2, active compounds read low 0.977 | locus YAL030W, strain snc1, active compounds read low 0.96 | locus YBL061C, strain skt5, active compounds read low 0.982 | locus YBR009C, strain hhf1, active compounds read low 0.967 | locus YBR023C, strain chs3, active compounds read low 0.995 | locus YBR171W, strain sec66, active compounds read low 0.965 | locus YBR231C, strain swc5, active compounds read low 0.988 | locus YBR279W, strain paf1, active compounds read low 0.991 | locus YCL011C, strain gbp2, active compounds read low 0.979 | locus YCL016C, strain dcc1, active compounds read low 0.995 | locus YCL061C, strain MRC1, active compounds read low 0.992 | locus YCL069W, strain vba3, active compounds read low 0.992 | locus YCR088W, strain abp1, active compounds read low 0.99 | locus YDL005C, strain med2, active compounds read low 0.994 | locus YDL040C, strain nat1, active compounds read low 0.994 | locus YDR001C, strain nth1, active compounds read low 0.97 | locus YDR069C, strain doa4, active compounds read low 0.902 | locus YDR137W, strain rgp1, active compounds read low 0.865 | locus YDR159W, strain sac3, active compounds read low 0.979 | locus YDR195W, strain ref2 1.13 | locus YDR297W, strain sur2, active compounds read low 0.964 | locus YDR334W, strain swr1, active compounds read low 0.947 | locus YDR335W, strain msn5, active compounds read low 0.989 | locus YDR392W, strain spt3, active compounds read low 0.972 | locus YEL003W, strain gim4, active compounds read low 0.972 | locus YEL037C, strain rad23, active compounds read low 0.984 | locus YEL061C, strain CIN8 (second series), active compounds read low 0.983 | locus YER015W, strain faa2, active compounds read low 0.972 | locus YER016W, strain bim1, active compounds read low 0.994 | locus YER111C, strain swi4, active compounds read low 0.991 | locus YER155C, strain BEM2 (second series), active compounds read low 0.977 | locus YFR010W, strain ubp6, active compounds read low 0.937 | locus YGL167C, strain pmr1, active compounds read low 0.984 | locus YGL173C, strain kem1, active compounds read low 0.953 | locus YGL227W, strain vid30, active compounds read low 0.986 | locus YGL240W, strain doc1, active compounds read low 0.941 | locus YGL253W, strain hxk2, active compounds read low 0.982 | locus YHR013C, strain ard1, active compounds read low 0.956 | locus YHR027C, strain rpn1, active compounds read low 0.962 | locus YHR030C, strain SLT2, active compounds read low 0.969 | locus YHR079C, strain IRE1, active compounds read low 0.976 | locus YHR142W, strain chs7, active compounds read low 0.986 | locus YJL092W, strain hpr5, active compounds read low 0.999 | locus YJL095W, strain BCK1 (second series), active compounds read low 0.975 | locus YJL095W, strain BCK1, active compounds read low 0.987 | locus YJL115W, strain asf1, active compounds read low 0.961 | locus YJL129C, strain trk1, active compounds read low 1.03 | locus YJL154C, strain vps35, active compounds read low 0.982 | locus YJL164C, strain tpk1, active compounds read low 0.986 | locus YJL166W, strain qcr8, active compounds read low 0.977 | locus YJL187C, strain SWE1, active compounds read low 0.988 | locus YJR066W, strain TOR1, active compounds read low 0.923 | locus YKL160W, strain elf1, active compounds read low 0.985 | locus YKR026C, strain gcn3, active compounds read low 0.996 | locus YKR091W, strain srl3, active compounds read low 0.987 | locus YLL001W, strain dnm1, active compounds read low 0.987 | locus YLL026W, active compounds read low 0.974 | locus YLL041C, strain sdh2, active compounds read low 0.978 | locus YLR027C, strain aat2, active compounds read low 0.985 | locus YLR113W, strain HOG1, active compounds read low 1.03 | locus YLR221C, strain rsa3, active compounds read low 0.988 | locus YLR258W, strain gsy2, active compounds read low 0.984 | locus YLR262C, strain YPT6 (second series), active compounds read low 0.933 | locus YLR320W, strain mms22, active compounds read low 0.966 | locus YLR342W, strain FKS1, active compounds read low 0.988 | locus YLR357W, strain rsc2, active compounds read low 0.92 | locus YLR370C, strain arc18, active compounds read low 0.986 | locus YLR384C, strain iki3, active compounds read low 0.978 | locus YML120C, strain ndi1, active compounds read low 0.998 | locus YMR058W, strain fet3, active compounds read low 0.968 | locus YMR125W, strain sto1, active compounds read low 1 | locus YMR129W, active compounds read low 0.981 | locus YMR205C, strain PFK2, active compounds read low 0.904 | locus YMR231W, strain pep5, active compounds read low 0.989 | locus YNL071W, strain lat1, active compounds read low 0.985 | locus YNL183C, strain NPR1, active compounds read low 0.942 | locus YNL209W, strain ssb2, active compounds read low 0.971 | locus YNL248C, strain rpa49, active compounds read low 0.998 | locus YNL322C, strain KRE1 (second series), active compounds read low 0.983 | locus YNR049C, strain mso1, active compounds read low 0.983 | locus YOR001W, strain rrp6, active compounds read low 0.97 | locus YOR070C, strain gyp1, active compounds read low 0.983 | locus YOR080W, strain dia2, active compounds read low 0.971 | locus YOR083W, strain WHI5, active compounds read low 0.974 | locus YOR106W, strain vam3, active compounds read low 0.927 | locus YOR231W, strain MKK1, active compounds read low 0.954 | locus YOR265W, strain rbl2, active compounds read low 0.987 | locus YOR270C, strain vph1, active compounds read low 0.868 | locus YOR290C, strain snf2, active compounds read low 0.895 | locus YPL051W, strain arl3, active compounds read low 0.987 | locus YPL078C, strain atp4, active compounds read low 0.986 | locus YPL106C, strain sse1, active compounds read low 0.956 | locus YPL240C, strain hsp82, active compounds read low 0.991 | locus YPL256C, strain CLN2, active compounds read low 0.987
